The assay addresses Genome polyprotein (Dengue virus type 2 (strain 16681-PDK53)) (UniProt P29991). The assay can be described thus: flavivirus cap methylation enzyme inhibition – biochemical, confirmation dose response, primary screen (AID 588689). The conditions noted are these: Dengue-2 NS5 methyltransferase capping enzyme assay, at 25 µM, stronger effect = higher value.
[1] abbreviates: measured here: pilot screen replicate inhibition.

The whole screen tested about 340,000 compounds, of which about 1,000 (0.29%) were called active. No stated cut-off is given here; in the data, inconclusive means inhibition above about 29% without an active follow-up result; inactive means below that. A selection follows. Measured potencies and affinities stand elsewhere.

In general, inhibition refers to the relative decrease from the control value, in per cent.

Consider `COc1cccc(NC(=O)c2ccc(N3C(=O)C4CC=CCC4C3=O)cc2)c1` (configuration not stated), for which the inhibition is 0.77% (inactive).
For the molecule `CN(C)C(CNC(=O)C1CCN(S(=O)(=O)c2cccc(C(F)(F)F)c2)CC1)c1ccccc1` (configuration not stated), the inhibition was 0% (inactive).
Still for that read-out and setting: the value for `O=C(COc1ccc(F)c(Cl)c1)Nc1ccc(N2CCOCC2)cc1` was -11.9% (inactive); that for `Cc1c(N2C(=O)/C(=C3\C(=O)N(CC(=O)O)c4ccccc43)SC2=S)c(=O)n(-c2ccccc2)n1C` was 36.3% (inactive).
On the same count and under the same terms, the value for `CN1C(=O)/C(=C2\SC(=S)N(C(CCC(=O)O)C(=O)O)C2=O)c2ccccc21` (configuration not stated) was 8.73% (inactive).
For `O=C(O)C(Cc1ccc(O)cc1)N1C(=O)c2ccccc2C1=O` (configuration not stated), the inhibition was -2.65% (inactive).
Turning to `CCCC(C(=O)O)N1C(=O)/C(=C/c2cccn2C)SC1=S` (configuration not stated), the inhibition is -53.1% (inactive).
On to `O=C(Nc1ccccc1)N1CCNCC1`, for which the inhibition is -6.32% (inactive).
Regarding `CC1(C)OC1(C#N)c1ccccc1` (configuration not stated), the inhibition was -5.44% (inactive).
For `CCN(CC)S(=O)(=O)c1ccc(Nc2ccc(-c3ccc4c(c3)OCCO4)nn2)cc1`, the inhibition is -4.94% (inactive).
Same read-out and setting: the value for `CC(=O)N1CCN(c2ccc(NC(=S)NC(=O)c3ccc(C)c([N+](=O)[O-])c3)cc2)CC1` was -2.35% (inactive).
Regarding `O=C(NC(=O)c1cc([N+](=O)[O-])ccc1Cl)C1=C(N2CCCC2)COC1=O`, the inhibition was -8.37% (inactive).
Same read-out and setting: the value for `Cn1c(=N)c(S(=O)(=O)c2ccccc2)cc2c(=O)n3ccccc3nc21` was -8.12% (inactive).
On to `CCOC(=O)C1(C)/C(=N/Nc2ccccc2Cl)C(=O)C(=O)N1c1ccccc1` (configuration not stated), for which the inhibition was -3.23% (inactive).
Same read-out and setting: to `CCOC(=O)C1(C)/C(=N/Nc2ccc(Cl)cc2)C(=O)C(=O)N1c1ccccc1` (configuration not stated) belongs 3.28% (inactive); to `COC(C[C@@H](O)C[C@H](O)[C@@H](C)OCc1ccccc1)OC`, -8.19% (inactive).
In the case of `CC/C(=N/NC(=O)c1ccc2c(c1)OCO2)c1ccccc1O`, the inhibition was 3.08% (inactive).
Take `Cc1cccc(CN2CCN(CC(=O)N3CCCC3)C2=O)c1`: the inhibition is -5.66% (inactive).
Same read-out and setting: the value for `CC(=O)C1=C(O)C(=O)N(c2cc(C(C)(C)C)on2)C1c1ccc(Br)cc1` (configuration not stated) was 13.1% (inactive); that for `CC(=O)C1=C(O)C(=O)N(Cc2cccnc2)C1c1ccc(C(C)C)cc1` (configuration not stated) was -5.44% (inactive).
As to `Cc1cccc(CN2CCN(C(c3ccccc3)c3ccc(Cl)cc3)CC2)c1` (configuration not stated), the inhibition is 2.93% (inactive).
Regarding `CC1=NNC(=O)C1C(c1ccccc1)C(C#N)C#N` (configuration not stated), the inhibition is -4.84% (inactive).
The same measure, in the same setting: to `CC1=NNC(=O)C1C(c1ccc(F)cc1)C(C#N)C#N` (configuration not stated) belongs -10.2% (inactive).
`CC1=NN(Cc2ccccc2)C(=O)C1C(c1ccncc1)C(C#N)C#N` (configuration not stated): the inhibition was 13.5% (inactive).
In the case of `S=C(N/N=C/c1ccc(Br)cc1)N1CCCCC1`, the inhibition was 2.36% (inactive).
As to `CC(C)c1ccc(S(=O)(=O)N2CCN(C(=O)CCNS(=O)(=O)c3ccccc3F)CC2)cc1`, the inhibition was 2.2% (inactive).
On to `CCN1CCN(C(=O)/C=C/c2ccc(OC)cc2)CC1`, for which the inhibition is 0% (inactive). The inhibition under setting [1] was -2.12%.
Turning to `CCn1c([N+](=O)[O-])nc2c1c(=O)[nH]c(=O)n2C`, the inhibition is -10.1% (inactive).
For the molecule `Cc1ccc(SC(CC(=O)c2ccc(F)cc2)C(=O)O)cc1` (configuration not stated), the inhibition is 0% (inactive).
For `Cc1ccc(SC(CC(=O)c2ccc(C)cc2)C(=O)O)cc1` (configuration not stated), the inhibition is 16.8% (inactive).
With `CSc1ccccc1OCc1cc(C(=O)N2CCN3CCCC3C2)no1` (configuration not stated), the inhibition is -0.87% (inactive).
With `Cc1ccc(/C=C2/C(=O)ON=C2c2ccccc2)o1`, the inhibition was 19.3% (inactive).
In the case of `O=C1/C(=C\c2ccc(-c3ccccc3[N+](=O)[O-])o2)C(c2ccccc2)=NN1c1ccccc1`, the inhibition is 68.8% (inactive).
Consider `COc1ccc(-c2ccc(/C=C3\C(=O)N(c4ccccc4)N=C3c3ccccc3)o2)c([N+](=O)[O-])c1`, for which the inhibition was 6.61% (inactive).
On the same count and under the same terms, to `O=C1ON=C(c2ccccc2[N+](=O)[O-])/C1=C/c1cccc([N+](=O)[O-])c1O` belongs -2.21% (inactive); to `O=C1ON=C(c2ccc(Cl)c([N+](=O)[O-])c2)/C1=C/c1cccc([N+](=O)[O-])c1O`, -5.11% (inactive).
For `COc1cc([N+](=O)[O-])ccc1-c1ccc(/C=C2\C(=O)ON=C2c2ccccc2)o1`, the inhibition was 30.1% (inactive).
Take `COc1ccc(OCC(=O)N2CCCC2=O)c([N+](=O)[O-])c1`: the inhibition was 0.65% (inactive).
With `CC(C)CC(NC(=O)C(NC(=O)OC(C)(C)C)C(C)C)C(=O)N1CCCC1C(N)=O` (configuration not stated), the inhibition is -8.35% (inactive).
Consider `COc1cccc(-c2noc(CCC(=O)NCC3CCCO3)n2)c1` (configuration not stated), for which the inhibition was 1.45% (inactive).
Consider `CNC[C@@H]1OCc2cnnn2CCCC(=O)N([C@H](C)CO)C[C@H]1C`, for which the inhibition was 2.27% (inactive).
With `O=C(CCNC(=O)c1ccc([N+](=O)[O-])cc1)Oc1ccc(F)c(F)c1`, the inhibition was -4.42% (inactive).
`CCOC(=O)Cn1cnc2sc3c(c2c1=O)CCC3`: the inhibition is -3.92% (inactive).
As for `Cn1ccnc1SCC(=O)Nc1cc(F)ccc1F`, the inhibition was -1.95% (inactive).
Same read-out and setting: to `COC1=CC(=O)c2ccccc2C1=O` belongs 0.72% (inactive); to `COc1cccc2c1C(=O)C=C(C)C2=O`, 5.85% (inactive).
Take `Cc1ccc(C)c(OCC(O)CN2CCc3ccccc3C2)c1C` (configuration not stated): the inhibition was -0.98% (inactive).
Regarding `CNS(=O)(=O)c1cccc(C(=O)NCC(c2ccco2)N(C)C)c1` (configuration not stated), the inhibition was -4.17% (inactive).
In the case of `Cc1ccc(NC(=O)COC(=O)C2C3CC4OC(=O)C2C4C3)cc1` (configuration not stated), the inhibition is -4.16% (inactive).
As to `COc1ccc(N2CC(C(=O)OCC(=O)Nc3cccc(C)c3)CC2=O)cc1` (configuration not stated), the inhibition is -2.68% (inactive).
In the case of `CCC(c1ccc(O)cc1)C(CC)c1ccc(O)cc1` (configuration not stated), the inhibition was -4.4% (inactive).
Take `CCC(c1ccc(O)c(O)c1)C(CC)c1ccc(O)c(O)c1` (configuration not stated): the inhibition is -0.78% (inactive).
In the case of `O=C(O)c1ccccc1SCc1csc(-c2ccccc2)n1`, the inhibition was -4.89% (inactive).
The same measure, in the same setting: the value for `O=C(Cc1ccc(Br)cc1)NCCCn1ccnc1` was -12.3% (inactive); that for `CC(=O)Nc1ccccc1NS(=O)(=O)c1ccc(Cl)cc1` was -10.2% (inactive); that for `Cc1oc2c(cc(NS(=O)(=O)c3ccc(Cl)cc3)c3ccccc32)c1C(=O)O` was 14.3% (inactive).
Turning to `CCc1ccc(S(=O)(=O)NC(CC(=O)O)c2ccccc2)cc1` (configuration not stated), the inhibition is -2.12% (inactive).
As for `COC(=O)CNC(c1ccccc1)c1cc(Br)ccc1NS(=O)(=O)c1ccccc1` (configuration not stated), the inhibition is -1.28% (inactive).
The same measure, in the same setting: to `Cc1ccc(S(=O)(=O)Nc2ccc(Br)cc2C(NCC(=O)O)c2ccccc2)cc1` (configuration not stated) belongs -7.12% (inactive).
As for `CCc1ccc(S(=O)(=O)Nc2ccc(O)c3ccccc23)cc1`, the inhibition was 36.9% (inactive).
For `CC(=O)Nc1ccccc1NS(=O)(=O)c1cccc([N+](=O)[O-])c1`, the inhibition is -5.88% (inactive).
As for `O=C(c1ccccc1NS(=O)(=O)c1cccc([N+](=O)[O-])c1)N1CCCC1`, the inhibition is -1.62% (inactive).
Consider `COc1ccccc1OCC(=O)OCC(=O)NC1CCCCC1`, for which the inhibition was 1.94% (inactive).
As to `Cc1ccc(CNC(=O)C(C)C2Sc3ccccc3NC2=O)cc1` (configuration not stated), the inhibition is 3.04% (inactive).
In the case of `CC(=O)c1ccc(S(=O)(=O)N2CCN(c3nn(C)c(=O)n(C)c3=O)CC2)cc1`, the inhibition was -1.46% (inactive).
For `CCn1nc(C(=O)Nc2cccc(S(=O)(=O)N3CCCC3)c2)c2ccccc2c1=O`, the inhibition is -8.08% (inactive).
As for `Cc1nc(CC(=O)NNS(=O)(=O)c2cccc(Cl)c2Cl)cs1`, the inhibition was -1.61% (inactive).
For the molecule `CN(C(=O)COC(=O)c1ccc(Cl)s1)C1(C#N)CCCCC1`, the inhibition is -4.33% (inactive).
Same read-out and setting: to `Cc1ccc(S(=O)(=O)N(C)CCCC(=O)N2CCOCC2)cc1` belongs -2.14% (inactive); to `CCOC(=O)c1ccc(COC(=O)c2ccc3c(c2)-c2ccccc2C3=O)cc1`, 13.5% (inactive).
On to `O=C(OCc1ccc(F)cc1)c1ccc2c(c1)-c1ccccc1C2=O`, for which the inhibition is 6.7% (inactive).
Still for that read-out and setting: the value for `O=C(CCS(=O)(=O)c1ccc(Br)cc1)Nc1ccc(Br)cc1F` was -13.3% (inactive); that for `Cc1cc(C)n2nc(SCC(=O)N(C)c3c(N)n(Cc4ccccc4)c(=O)[nH]c3=O)nc2n1` was -7.52% (inactive).
On to `CCOC(=O)N/N=C/c1cc(C)n(-c2cccc3ccccc23)c1C`, for which the inhibition was 1.3% (inactive).
For `Cc1cc(C)n(CC(=O)NC2CCCCC2C)c(=O)c1C#N` (configuration not stated), the inhibition was -0.74% (inactive).
Take `NC1=CC(=O)C(=O)c2ccccc21`: the inhibition is 27.9% (inactive).
The same measure, in the same setting: the value for `O=C1C=C(N2CCOCC2)c2ccccc2C1=O` was 9.17% (inactive); that for `COc1ccc(C(C)=O)cc1CSc1nc2cc(C(=O)O)ccc2c(=O)n1Cc1ccccc1` was 4.46% (inactive).
Regarding `O=C(CSc1nncs1)NCCNC(=O)CSc1nncs1`, the inhibition is -2.96% (inactive).
As for `Cc1[nH]n(C(C)(C)C)c(=O)c1Sc1ccccc1`, the inhibition was -11.6% (inactive).
Turning to `Cc1[nH]n(-c2ccccc2)c(=O)c1Sc1ccc(Cl)cc1`, the inhibition was 13.9% (inactive).
On the same count and under the same terms, to `CC(C)(C)c1ccc(-c2nc(C=O)c3ccccn23)cc1` belongs 0% (inactive); to `N#C/C(=C\c1ccccc1)C(=O)NNS(=O)(=O)c1ccc(Br)cc1`, 13.6% (inactive); to `N#C/C(=C/c1cccc([N+](=O)[O-])c1)C(=O)Nc1ccccc1O`, 5.78% (inactive).
With `COC(CNC(=O)c1coc2nc3ccccc3nc12)OC`, the inhibition is -7.62% (inactive).
Consider `COC(CNC(=O)c1cccnc1)OC`, for which the inhibition is -7.01% (inactive).
Still for that read-out and setting: to `O=[N+]([O-])c1ccc(CN2CCC(Cc3ccccc3)CC2)cc1` belongs -6.79% (inactive); to `CCN1CCN(CCCNC(=O)CNC(=O)c2nn(-c3ccc(OC)cc3)c(=O)c3ccccc23)CC1`, 0.79% (inactive).
With `CCCCCc1nnc(N)s1`, the inhibition is 0% (inactive).
Still for that read-out and setting: to `CN1CCN(NC(=O)CSc2ccc(Cl)cc2Cl)CC1` belongs -10.7% (inactive).
`CCOC(=O)c1c(C)nc2c(c1-c1cc(OC)ccc1OC)C(=O)c1ccccc1-2`: the inhibition was 0% (inactive). Further, the inhibition under setting [1] was determined as 3.65%.
Take `CCOC(=O)c1c2c(n(Cc3ccccc3)c1C)C(=O)C(=O)c1ccccc1-2`: the inhibition is 25.5% (inactive).
Turning to `Cc1ccc(NC2=CC(=O)C(=O)c3ccccc32)cc1`, the inhibition is 54.8% (inactive). Further, the inhibition under setting [1] was determined as 5.15%.
Regarding `O=C1C=C(Nc2ccc(F)cc2)c2ccccc2C1=O`, the inhibition was 0.37% (inactive).

For the origin of these results see PubChem BioAssay AID588689 (Southern Research Specialized Biocontainment Screening …, 2011).
